# Data: PubChem BioAssay (EPA / NIEHS)
# Results filed as inconclusive are left out. Activity calls are given as the source filed them. The calls were made as follows, unless noted: active = hit-call score of the fitted dose curve at least 0.9, where 1 is the maximum; inconclusive = response in the unintended direction; inactive = score below 0.9.
# What was measured:
# [1] = CPHEA_Stoker_NIS_Cytotoxicity: Cytotoxicity Assessment for CPHEA's Radioactive Iodide Uptake (RAIU) Assay for Sodium/Iodide Symporter (NIS) Inhibition, Stoker and Laws Labs (AID 2283897);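 as to AC50: active means loss of ATP signal versus DMSO meaning cytotoxicity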
# Procedure, shortened: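 ATP luminescence (Cell Titer Glo) measured viability, with loss of signal normalized to DMSO controls. Cells: hNIS-HEK293T-EPA, seeded 40 hours prior. Dosing: 0.001–100uM, 2 hours, room temperature, uptake buffer pH 7.4.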
# [2] = CEETOX_H295R_11DCORT_noMTC: CeeTox H295R High-throughput Steroidogenesis Assay for 11-Deoxycortisol (11DCORT), maximum tolerated concentration (MTC) filtered results only (AID 2283911; active = hit-call score of the fitted dose curve at least 0.9, where 1 is the maximum; inactive = score below 0.9); details: actives raise or lower the signal
# Procedure, shortened: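 HPLC-MS/MS read-out of 11-deoxycortisol after MTBE extraction of H295R medium. Cells: forskolin 10 uM pre-stimulation 48 h, chemical 48 h, 0.1% DMSO final. Bidirectional fit vs DMSO baseline; no MTC filtering.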
# [3] = CEETOX_H295R_OHPREG_noMTC: CeeTox H295R High-throughput Steroidogenesis Assay for OH-Pregnenolone (OHPREG), maximum tolerated concentration (MTC) filtered results only (AID 2283912; active = hit-call score of the fitted dose curve at least 0.9, where 1 is the maximum; inactive = score below 0.9); details: actives raise or lower the signal
# Procedure, shortened: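 H295R human adrenal cells, forskolin-prestimulated (10 uM, 48 h), then exposed to test chemical in 0.1% DMSO for 48 h. 17alpha-hydroxypregnenolone in medium measured by HPLC-MS/MS after MTBE extraction; bidirectional fit versus DMSO, concentrations not MTC-filtered.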
# [4] = CEETOX_H295R_OHPROG_noMTC: CeeTox H295R High-throughput Steroidogenesis Assay for OH-Progesterone (OHPROG), maximum tolerated concentration (MTC) filtered results only (AID 2283914; active = hit-call score of the fitted dose curve at least 0.9, where 1 is the maximum; inactive = score below 0.9); details: actives raise or lower the signal
# Procedure, shortened: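 H295R human adrenal cells prestimulated 48 h with 10 uM forskolin, then exposed 48 h to test chemical (0.1% DMSO final). Medium 17alpha-hydroxyprogesterone extracted with MTBE, quantified by HPLC-MS/MS; bidirectional fit versus DMSO, concentrations not MTC-filtered.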
# [5] = CEETOX_H295R_ANDR_noMTC: CeeTox H295R High-throughput Steroidogenesis Assay for Androstenedione (ANDR), maximum tolerated concentration (MTC) filtered results only (AID 2283915; active = hit-call score of the fitted dose curve at least 0.9, where 1 is the maximum; inactive = score below 0.9); details: actives raise or lower the signal
# Procedure, shortened: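 H295R cells, passage 10 or below, prestimulated 48 h with 10 uM forskolin, then exposed 48 h to chemical in 0.1% DMSO. Medium androstenedione extracted with MTBE, quantified by HPLC-MS/MS; concentrations not MTC-filtered; bidirectional fit versus DMSO.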
# [6] = CEETOX_H295R_CORTISOL_noMTC: CeeTox H295R High-throughput Steroidogenesis Assay for Cortisol, maximum tolerated concentration (MTC) filtered results only (AID 2283916; active = hit-call score of the fitted dose curve at least 0.9, where 1 is the maximum; inactive = score below 0.9); details: actives raise or lower the signal
# Procedure, shortened: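 H295R adrenal cells were pre-stimulated 48 h with 10 uM forskolin, then exposed 48 h to test chemical in 0.1% DMSO. Medium cortisol was measured by MTBE extraction and HPLC-MS/MS; bidirectional fit versus DMSO, concentrations not MTC-filtered.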
# [7] = CEETOX_H295R_CORTIC_noMTC: CeeTox H295R High-throughput Steroidogenesis Assay for Corticosterone (CORTIC), maximum tolerated concentration (MTC) filtered results only (AID 2283917; active = hit-call score of the fitted dose curve at least 0.9, where 1 is the maximum; inactive = score below 0.9); details: actives raise or lower the signal
# Procedure, shortened: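 H295R, 10 uM forskolin prestim 48 h → test chem (0.1% DMSO final) 48 h → media MTBE extraction → HPLC-MS/MS corticosterone. Bidirectional fit vs DMSO baseline; no MTT-based MTC filtering.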
# [8] = CEETOX_H295R_DOC_noMTC: CeeTox H295R High-throughput Steroidogenesis Assay for DOC, maximum tolerated concentration (MTC) filtered results only (AID 2283918; active = hit-call score of the fitted dose curve at least 0.9, where 1 is the maximum; inactive = score below 0.9); details: actives raise or lower the signal
# Procedure, shortened: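 H295R cells prestimulated 48 h with 10 uM forskolin, then exposed 48 h to test chemical (0.1% DMSO final). Medium 11-deoxycorticosterone extracted with MTBE, quantified by HPLC-MS/MS; bidirectional fit versus DMSO, concentrations not MTC-filtered.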
# [9] = CEETOX_H295R_ESTRADIOL_noMTC: CeeTox H295R High-throughput Steroidogenesis Assay for Estradiol, maximum tolerated concentration (MTC) filtered results only (AID 2283919; active = hit-call score of the fitted dose curve at least 0.9, where 1 is the maximum; inactive = score below 0.9); details: actives raise or lower the signal
# Procedure, shortened: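 H295R human adrenal cells pre-stimulated 48 h with 10 uM forskolin, then exposed 48 h to chemical (0.1% DMSO final). Estradiol in medium measured by HPLC-MS/MS after MTBE extraction and dansyl derivatization; bidirectional fit versus DMSO, concentrations not MTT-filtered.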
# [10] = CEETOX_H295R_PROG_noMTC: CeeTox H295R High-throughput Steroidogenesis Assay for Progesterone (PROG), maximum tolerated concentration (MTC) filtered results only (AID 2283920; active = hit-call score of the fitted dose curve at least 0.9, where 1 is the maximum; inactive = score below 0.9); details: actives raise or lower the signal
# Procedure, shortened: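 H295R human adrenal cells were prestimulated 48 h with 10 uM forskolin, then exposed 48 h to test chemical (0.1% DMSO final). Progesterone in medium was quantified by HPLC-MS/MS; bidirectional fitting versus DMSO, concentrations not MTC-filtered.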
# [11] = CEETOX_H295R_ESTRONE_noMTC: CeeTox H295R High-throughput Steroidogenesis Assay for Estrone, maximum tolerated concentration (MTC) filtered results only (AID 2283921; active = hit-call score of the fitted dose curve at least 0.9, where 1 is the maximum; inactive = score below 0.9); details: actives raise or lower the signal
# Procedure, shortened: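 H295R cells prestimulated 48 h with 10 uM forskolin, then exposed 48 h to chemical in 0.1% DMSO; medium estrone measured by HPLC-MS/MS after MTBE extraction and dansyl derivatization, fitted bidirectionally versus DMSO without MTT-based MTC filtering.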
# [12] = CEETOX_H295R_TESTO_noMTC: CeeTox H295R High-throughput Steroidogenesis Assay for Testosterone (TESTO), maximum tolerated concentration (MTC) filtered results only (AID 2283924; active = hit-call score of the fitted dose curve at least 0.9, where 1 is the maximum; inactive = score below 0.9); details: actives raise or lower the signal
# Procedure, shortened: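 H295R cells prestimulated 48 h with 10 uM forskolin, then exposed 48 h to chemicals in 0.1% DMSO final. Testosterone in medium quantified by MTBE extraction and HPLC-MS/MS; bidirectional fit versus DMSO, concentrations […] filtered by MTT-based maximum tolerated concentration.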
# PGR (gene 5241) [13] = biological target: PGR (gene 5241) (UniProt P06401); assay: TOX21_PR_BLA_Followup_Agonist_ratio: Tox21 HEK293 Progesterone Receptor (PR) Agonism Beta-lactamase Follow-Up Assay, Ratio (AID 2283933)
# PGR (gene 5241), sequence (P06401 whole entry, looked up): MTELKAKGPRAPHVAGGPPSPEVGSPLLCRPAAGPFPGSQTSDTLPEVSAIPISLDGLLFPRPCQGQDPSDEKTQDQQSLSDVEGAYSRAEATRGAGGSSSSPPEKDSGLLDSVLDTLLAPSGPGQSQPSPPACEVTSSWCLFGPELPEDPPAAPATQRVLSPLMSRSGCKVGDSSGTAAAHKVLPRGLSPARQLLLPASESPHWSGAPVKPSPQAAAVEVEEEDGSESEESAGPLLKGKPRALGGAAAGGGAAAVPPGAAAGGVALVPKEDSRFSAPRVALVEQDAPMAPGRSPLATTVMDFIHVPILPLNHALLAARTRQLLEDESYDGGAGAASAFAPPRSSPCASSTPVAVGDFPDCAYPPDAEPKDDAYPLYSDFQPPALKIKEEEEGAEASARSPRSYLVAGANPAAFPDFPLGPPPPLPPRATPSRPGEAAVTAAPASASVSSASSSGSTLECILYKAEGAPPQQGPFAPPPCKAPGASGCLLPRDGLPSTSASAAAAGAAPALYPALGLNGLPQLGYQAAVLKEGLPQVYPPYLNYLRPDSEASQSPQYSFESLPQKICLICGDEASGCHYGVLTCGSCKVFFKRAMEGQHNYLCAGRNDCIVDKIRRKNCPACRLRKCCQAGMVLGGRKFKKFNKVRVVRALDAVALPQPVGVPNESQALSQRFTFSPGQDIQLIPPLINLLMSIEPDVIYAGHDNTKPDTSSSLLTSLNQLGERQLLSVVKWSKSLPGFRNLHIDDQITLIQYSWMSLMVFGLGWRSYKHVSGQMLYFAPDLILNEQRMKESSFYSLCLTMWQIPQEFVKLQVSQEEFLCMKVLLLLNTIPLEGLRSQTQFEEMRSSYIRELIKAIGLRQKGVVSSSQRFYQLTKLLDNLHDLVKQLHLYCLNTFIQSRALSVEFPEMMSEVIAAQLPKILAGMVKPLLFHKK
# Procedure, shortened: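 PR-UAS-bla HEK293T cells in medium with 2% charcoal-stripped FBS were dosed after 6 h plating and incubated 16 h at 37C. LiveBLAzer FRET substrate was added for 2 h at room temperature. Cleaved/uncleaved substrate ratio fitted against DMSO; CellTiter-Glo viability run in the same wells.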
# PGR (gene 5241) [14] = biological target: PGR (gene 5241) (UniProt P06401); assay: TOX21_PR_BLA_Followup_Antagonist_ratio: Tox21 HEK293 Progesterone Receptor (PR) Antagonism Beta-lactamase Follow-Up Assay, Ratio (AID 2283934)
# Procedure, shortened: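 PR-UAS-bla HEK293T cells, 3,000/well in 2% charcoal-stripped FBS, given compound plus 1nM R5020 agonist for 16 hr at 37C. Beta-lactamase FRET substrate 2 hours, ratio cleaved/uncleaved fluorescence; viability by CellTiter-Glo in same wells.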
# [15] = TOX21_PR_BLA_Followup_Agonist_viability: Viability Assessment in the Tox21 HEK293 Progesterone Receptor (PR) Agonism Beta-lactamase Follow-Up Assay (AID 2283935);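 also: signal loss means lower viability so actives are cytotoxic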
# Procedure, shortened: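 PR-UAS-bla HEK293T cells in 2% charcoal-stripped FBS medium, plated 6 hr before compound addition, exposed 16 hr at 37C. Viability read by CellTiter-Glo ATP luminescence after 30 min at room temperature, in the same wells as the beta-lactamase readout.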
# [16] = TOX21_PR_BLA_Followup_Antagonist_viability: Viability Assessment in the Tox21 HEK293 Progesterone Receptor (PR) Antagonism Beta-lactamase Follow-Up Assay (AID 2283936);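 also: hits lower the luminescence signal meaning cytotoxicity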
# Procedure, shortened: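 PR-UAS-bla HEK293T cells (3,000/well, 2% charcoal-stripped FBS) given compound plus R5020 agonist, 16 h at 37C. CellTiter-Glo added after bla read, 30 min at room temperature; luminescence loss indicates cytotoxicity.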
# PGR (gene 5241) [17] = biological target: PGR (gene 5241) (UniProt P06401); assay: TOX21_PR_LUC_Followup_Agonist: Tox21 HEK293 Progesterone Receptor (PR) Agonism Luciferase Follow-Up Assay (AID 2283937; active = hit-call score of the fitted dose curve at least 0.9, where 1 is the maximum; inactive = score below 0.9)
# Procedure, shortened: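 HEK293-PR-A-luc cells, conditioned 5 days in 10% charcoal-stripped FBS medium, seeded 3,000/well for 5 h, then compound-treated 16 h at 37C. ONE-Glo luminescence read after 30 min at room temperature; gain of signal versus DMSO.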
# [18] = biological target: Thyroid hormone receptor alpha (Rattus norvegicus) + Thyroid hormone receptor beta (Rattus norvegicus) (UniProt P18113+P63059); assay: TOX21_TR_LUC_GH3_Agonist_Followup: Tox21 GH3 Thyroid Hormone Receptor Agonism Luciferase Follow-Up Assay (AID 2283939)
# Thyroid hormone receptor alpha (Rattus norvegicus) + Thyroid hormone receptor beta (Rattus norvegicus), sequence (P63059 whole entry, looked up): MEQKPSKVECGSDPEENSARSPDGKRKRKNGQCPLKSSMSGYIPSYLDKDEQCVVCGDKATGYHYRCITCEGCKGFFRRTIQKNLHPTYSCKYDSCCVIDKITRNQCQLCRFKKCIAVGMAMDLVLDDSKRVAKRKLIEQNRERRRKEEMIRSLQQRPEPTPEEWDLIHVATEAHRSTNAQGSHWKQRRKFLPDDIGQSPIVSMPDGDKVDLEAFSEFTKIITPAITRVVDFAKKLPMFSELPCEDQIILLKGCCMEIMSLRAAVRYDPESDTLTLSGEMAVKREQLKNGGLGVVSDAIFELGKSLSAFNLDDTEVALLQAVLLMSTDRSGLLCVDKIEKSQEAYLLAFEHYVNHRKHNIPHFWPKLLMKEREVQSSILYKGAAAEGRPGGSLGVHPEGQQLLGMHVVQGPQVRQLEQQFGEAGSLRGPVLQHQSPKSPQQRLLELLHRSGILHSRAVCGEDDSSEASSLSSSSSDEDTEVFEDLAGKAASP
# Thyroid hormone receptor alpha (Rattus norvegicus) + Thyroid hormone receptor beta (Rattus norvegicus), sequence (P18113 whole entry, looked up): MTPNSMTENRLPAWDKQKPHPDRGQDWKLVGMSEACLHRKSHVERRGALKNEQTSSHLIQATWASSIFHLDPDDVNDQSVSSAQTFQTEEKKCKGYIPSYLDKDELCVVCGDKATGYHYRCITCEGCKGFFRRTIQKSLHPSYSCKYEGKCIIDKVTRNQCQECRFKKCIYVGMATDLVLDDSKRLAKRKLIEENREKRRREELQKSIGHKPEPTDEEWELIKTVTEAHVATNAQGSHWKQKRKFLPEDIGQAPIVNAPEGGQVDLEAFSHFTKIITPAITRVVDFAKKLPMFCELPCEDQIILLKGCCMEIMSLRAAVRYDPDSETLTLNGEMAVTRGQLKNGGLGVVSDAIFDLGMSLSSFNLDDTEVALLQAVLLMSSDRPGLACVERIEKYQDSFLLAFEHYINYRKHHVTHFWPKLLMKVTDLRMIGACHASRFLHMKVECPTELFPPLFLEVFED
# Procedure, shortened: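 Rat GH3 cells (1,500/well) in serum-free assay medium, treated with 15-point series, 92 uM to 5 nM final, for 24 h at 37C. Luciferase via ONE-Glo luminescence; gain of signal fitted against DMSO, T3 positive control.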
# [19] = TOX21_PR_LUC_Followup_Antagonist_viability: Viability Assessment in the Tox21 HEK293 Progesterone Receptor (PR) Antagonism Luciferase Follow-Up Assay (AID 2283940)
# Procedure, shortened: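 HEK293-PR-A-luc cells kept in charcoal-stripped FBS medium were plated 5 h before compound addition, then exposed 16 h at 37C; viability read as cellular ATP by luciferase luminescence, loss of signal indicating cytotoxicity.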
# PGR (gene 5241) [20] = biological target: PGR (gene 5241) (UniProt P06401); assay: TOX21_PR_LUC_Followup_Antagonist: Tox21 HEK293 Progesterone Receptor (PR) Antagonism Luciferase Follow-Up Assay (AID 2283938);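 also: curve fitted upward as signal gain over DMSO baseline despite antagonist label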
# Procedure, shortened: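 HEK293-PR-A-luc cells were precultured 5 days in medium with 10% charcoal-stripped FBS, seeded 3,000/well, then exposed to compounds in DMSO for 16 h at 37C. Luciferase was read by ONE-Glo luminescence after 30 min at room temperature.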
compound,measurement,setting,value
Cc1cc(CCN2CCN(c3nsc4ccccc34)CC2)cc2c1NC(=O)CC2(C)C,AC50,[1],9.92 µM (active)
same,AC50,[2],11.2 µM (active)
same,outcome,[3],inactive
same,AC50,[4],0.756 µM (active)
same,outcome,[5],inactive
same,AC50,[6],10 µM (active)
same,AC50,[7],2.65 µM (active)
same,AC50,[8],7.31 µM (active)
same,AC50,[9],3.98 µM (active)
same,AC50,[10],0.584 µM (active)
same,AC50,[11],4.93 µM (active)
same,outcome,[12],inactive
CN1CCN(c2ccccc2/C=C2\SCCN(c3ccc(Cl)c(Cl)c3)C2=O)CC1,outcome,[1],inactive
c1ccc2c(c1)ccc1ccccc12,outcome,[1],inactive
c1ccc2c(c1)Cc1ccccc1-2,outcome,[1],inactive
same,outcome,[2],inactive
same,outcome,[3],inactive
same,outcome,[4],inactive
same,outcome,[6],inactive
same,outcome,[7],inactive
same,outcome,[8],inactive
same,outcome,[9],inactive
same,outcome,[10],inactive
same,outcome,[11],inactive
CC(C)(C)c1ccc(O)c(C(C)(C)C)c1,AC50,[1],9.92 µM (active)
CC[C@H](C)[C@@H](C(=O)O)n1sc2ccccc2c1=O,outcome,[1],inactive
CCc1ccc(CCOc2ccc(CC3SC(=O)NC3=O)cc2)nc1 (configuration not stated),outcome,[1],inactive
c1ccc2cc3c(ccc4ccccc43)cc2c1,outcome,[1],inactive
same,outcome,PGR (gene 5241) [13],inactive
same,AC50,PGR (gene 5241) [14],21.8 µM (active)
same,outcome,[15],inactive
same,outcome,[16],inactive
same,outcome,PGR (gene 5241) [17],inactive
CCCCCCCCCCCCCC[N+](C)(C)C,outcome,[1],inactive
CCCCCCCCCCCCc1ccccc1S(=O)(=O)O,outcome,[1],inactive
O=C1OC2(c3ccccc31)c1cc(Br)c(O)c(Br)c1Oc1c2cc(Br)c(O)c1Br,outcome,[1],inactive
CC#C[C@]1(O)CC[C@H]2[C@@H]3CCC4=CC(=O)CCC4=C3[C@@H](c3ccc(N(C)C)cc3)C[C@@]21C,outcome,[1],inactive
CCCCCCCCCCCCN1CCCC1=O,outcome,[1],inactive
O=C(OCCOCCOC(=O)c1ccccc1)c1ccccc1,outcome,[1],inactive
O=C(O)c1ccccc1C(c1ccc(O)cc1)c1ccc(O)cc1,outcome,[1],inactive
O=C(O)Cc1cc(I)c(Oc2cc(I)c(O)c(I)c2)c(I)c1,outcome,[1],inactive
same,AC50,[18],0.00668 µM (active)
CCC(=C(c1ccc(O)cc1)c1ccc(OCCN(C)C)cc1)c1ccccc1,outcome,[1],inactive
C[C@@H]1C[C@H]2[C@@H]3CCC4=CC(=O)C=C[C@]4(C)[C@@]3(F)[C@@H](O)C[C@]2(C)[C@@]1(O)C(=O)COP(=O)(O)O,outcome,PGR (gene 5241) [14],inactive
same,outcome,[15],inactive
same,outcome,[16],inactive
same,outcome,[19],inactive
CC(=O)NC1(c2cccc(F)c2)CCN(CC[C@@]2(c3ccc(Cl)c(Cl)c3)CN(c3ccccc3)C(=O)CO2)CC1,outcome,[1],inactive
CC(C)(C)c1cc(C(C)(C)C)c(O)c(C(C)(C)C)c1,outcome,[18],inactive
CC(C)(C)c1cccc(C(C)(C)C)c1O,outcome,[1],inactive
Oc1cc2ccccc2c2ccccc12,outcome,[1],inactive
CC1=C(/C=C/C(C)=C/C=C/C(C)=C/C(=O)O)C(C)(C)CCC1,outcome,[1],inactive
Cc1oc(-c2ccccc2)nc1CCOc1ccc(C[C@H](Nc2ccccc2C(=O)c2ccccc2)C(=O)O)cc1,AC50,[1],9.21 µM (active)
NC(=O)N1C(=O)C(C(=O)c2cc(Cl)cs2)c2cc(F)c(Cl)cc21 (configuration not stated),outcome,[1],inactive
CC[C@H](c1ccc(O)cc1)[C@@H](CC)c1ccc(O)cc1,AC50,[1],9.92 µM (active)
same,outcome,PGR (gene 5241) [13],inactive
same,AC50,PGR (gene 5241) [14],9.17 µM (active)
same,outcome,[15],inactive
same,outcome,[16],inactive
same,outcome,PGR (gene 5241) [17],inactive
same,AC50,PGR (gene 5241) [20],16.2 µM (active)
ClC1=C(Cl)C(Cl)(Cl)C(Cl)=C1Cl,outcome,[1],inactive
